{
  "source": "PubChem BioAssay (EPA / NIEHS)",
  "note": "Values joined by “and” are separate entries in the source; they are usually repeats but may differ in a detail not shown here. Equal values may be shown once. Active and inactive are the calls of the source. How the source made its calls: active means hit-call score of the fitted dose curve at least 0.9, where 1 is the maximum; inactive means score below 0.9.",
  "data": [
    {"experiment": "ATG_PPRE_CIS: Attagene CIS-FACTORIAL HepG2 Assay for human Peroxisome Proliferator-activated Response Element (PPRE) (AID 2282958)", "details": "HepG2 PPRE cis-element reporter, Attagene transcription factor profiling; actives raise or lower the signal", "description": "ATG_CIS is a cell-based, multiplexed-readout assay that uses HepG2, a human liver cell line, with measurements taken at 24 hours after chemical dosing in a 24-well plate.ATG_PPRE_CIS is one of 52 assay component(s) measured or calculated from the ATG_CIS assay. It is designed to make measurements of mRNA induction, a form of inducible reporter, as detected with fluorescence intensity signals by Reverse transcription polymerase chain reaction (RT-PCR) and Capillary electrophoresis technology.Data from the assay component ATG_PPRE_CIS was analyzed into 1 assay endpoint. This assay endpoint, ATG_PPRE_CIS, was analyzed with bidirectional fitting relative to DMSO as the negative control and baseline of activity. Using a type of inducible reporter, measures of mRNA for gain or loss-of-signal activity can be used to understand the reporter gene at the transcription factor-level as they relate to the gene PPARA and PPARD and PPARG. Furthermore, this assay endpoint can be referred to as a primary readout, because this assay has produced multiple assay endpoints where this one serves a reporter gene function. To generalize the intended target to other relatable targets, this assay endpoint is annotated to the nuclear receptor intended target family, where the subfamily is non-steroidal.\nHuman liver HepG2 cells are transiently transfected with multiple reporter transcription units (MRTUs) in 6-well plates using FuGene 6 reagent (Roche; 3 ml FuGene/1 mg DNA). The MRTU constructs are regulated by a cis-regulating element (promoter). […] A major difference between the CIS and TRANS system is that in CIS activities of endogenous TFs are measured, whereas the TRANS assay evaluates changes in activities of exogenous, chimeric NR-Gal4 proteins. […] At the end of 24 hour incubation, total RNA was isolated using TriZol reagent (Invitrogen). The isolated RNA is then reverse-transcribed using oligo(dT) primer and Mo-MLV reverse transcriptase (Invitrogen) with DNAse I (Ambion) treatment for 30 min. The one-tenth of the produced cDNA was amplified by PCR using Taq DNA polymerase (Invitrogen) and two reporter sequence-specific primers. The PCR products were fluorescently labeled by primer extension with 6-arboxyfluorescein (6-FAM) 5'-labeled reporter sequence-specific primer (2 min at 95 C, 20 s at 68 C and 10 min at 72 C) and these products were digested with 5U of HpaI (New England Biolabs) for 2h at 37 C. The fragments were purified using Qiaquick PCR columns (Qiagen), analyzed on an ABI 3130xL genetic analyzer (Applied Biosystems) with peak positions identified by using a set of X-rhodamine (ROX)-labeled MapMarker1000 molecular weight standards (BioVentures). The raw capillary electrophoresis data was processed using Attagraph software (Attagene).", "values": [
      {"smiles": "CC(C)(C)N(NC(=O)c1ccc(Cl)cc1)C(=O)c1ccccc1", "outcome": "inactive"},
      {"smiles": "O=[N+]([O-])c1cc(Cl)ccc1Cl", "outcome": "inactive"},
      {"smiles": "CCN(CC)C1CCCCC1", "outcome": "inactive"},
      {"smiles": "O=C(O)C=CC(F)(C(F)(F)F)C(F)(F)F", "outcome": "inactive"},
      {"smiles": "CCOP(=S)(NC(C)C)Oc1ccccc1C(=O)OC(C)C", "note": "(stereo not given)", "outcome": "inactive"},
      {"smiles": "COP(N)(=S)OC", "outcome": "inactive"},
      {"smiles": "c1ccc2c(c1)Nc1ccccc1S2", "outcome": "inactive"},
      {"smiles": "NC(=O)C(F)(F)C(F)(F)F", "outcome": "inactive"},
      {"smiles": "CCCCOCCOP(=O)(OCCOCCCC)OCCOCCCC", "outcome": "inactive"},
      {"smiles": "ClC(Cl)c1ccccc1", "outcome": "inactive"},
      {"smiles": "OCC(F)(F)OC(F)(F)C(F)(F)OC(F)(F)C(F)(F)OC(F)(F)CO", "outcome": "inactive"},
      {"smiles": "CC(C)(C)OOC(C)(C)C", "outcome": "inactive"},
      {"smiles": "Cn1[nH]nnc1=S", "outcome": "inactive"},
      {"smiles": "Cc1cccc(N)c1", "outcome": "inactive"},
      {"smiles": "CCOP(=S)(Oc1ccc([N+](=O)[O-])cc1)c1ccccc1", "note": "(stereo not given)", "outcome": "inactive"},
      {"smiles": "CCNc1nc(Cl)nc(NC(C)(C)C)n1", "outcome": "inactive"},
      {"smiles": "CCCCN(CCCC)SN(C)C(=O)Oc1cccc2c1OC(C)(C)C2", "outcome": "inactive"},
      {"smiles": "CC(C)CBr", "outcome": "inactive"},
      {"smiles": "Nc1ccc(Sc2ccc(N)cc2)cc1", "AC50": "51.2 µM (active)"},
      {"smiles": "O=S(=O)(c1ccc(O)cc1)c1ccc(O)cc1", "outcome": "inactive"},
      {"smiles": "N#Cc1cc([N+](=O)[O-])ccc1N", "outcome": "inactive"},
      {"smiles": "N#Cc1c(-c2ccc(Cl)cc2)[nH]c(C(F)(F)F)c1Br", "outcome": "inactive"},
      {"smiles": "CCOP(=S)(OCC)SCn1nnc2ccccc2c1=O", "outcome": "inactive"},
      {"smiles": "O=[N+]([O-])c1ccccc1", "outcome": "inactive"},
      {"smiles": "CCOP(=S)(OCC)SCSc1ccc(Cl)cc1", "outcome": "inactive"},
      {"smiles": "O=c1[nH]c2ccccc2c(=O)o1", "outcome": "inactive"},
      {"smiles": "O=P(OCC(Br)CBr)(OCC(Br)CBr)OCC(Br)CBr", "note": "(stereo not given)", "outcome": "inactive"},
      {"smiles": "COC(N)=O", "outcome": "inactive"},
      {"smiles": "N#C/C=C/c1ccccc1", "outcome": "inactive"},
      {"smiles": "Oc1ccc(I)cc1", "outcome": "inactive"},
      {"smiles": "O=C(O)C(F)(F)OC(F)(F)C(F)(F)OC(F)(F)F", "AC50": "96.5 µM (active) and 114 µM (active)"},
      {"smiles": "CSC(C)(C)C=NO", "outcome": "inactive"},
      {"smiles": "CCCN(CCC)c1c([N+](=O)[O-])cc(C(C)C)cc1[N+](=O)[O-]", "outcome": "inactive"},
      {"smiles": "O=c1ssc(Cl)c1Cl", "outcome": "inactive"},
      {"smiles": "C=CC(=O)OCC(F)(F)C(F)F", "outcome": "inactive"},
      {"smiles": "CCCCC(CC)COC(=O)c1c(Br)c(Br)c(Br)c(Br)c1C(=O)OCC(CC)CCCC", "note": "(stereo not given)", "outcome": "inactive"},
      {"smiles": "CCC1(c2ccccc2)C(=O)N=C(O)NC1=O", "note": "(stereo not given)", "outcome": "inactive"},
      {"smiles": "O=[N+]([O-])c1ccc(Cl)c(Cl)c1", "outcome": "inactive"},
      {"smiles": "C=CC(=O)OCC(CC)(COC(=O)C=C)COC(=O)C=C", "outcome": "inactive"},
      {"smiles": "CC(O)C(F)(F)C(F)(F)F", "note": "(stereo not given)", "outcome": "inactive"}
    ]}
  ]
}
